# Experimental data from PubChem BioAssay.
# Results filed as inconclusive are left out. Active and inactive are the calls of the source. Unless noted, no cut-off is given here; in the data, nearly all actives have AC50 up to about 30 µM.
# Assays:
# [1] = viability loss in pontine glioma line – cell-based, SU-DIPG-XIII, MIPE4.0, CellTiter-Glo, qHTS, dose response (AID 1347061; cut-off not given, nearly all actives have AC50 up to about 37 µM;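 note: cells exposed to compound for 48 hours before readout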); conditions: CellTiter-Glo ATP luminescence
# [2] = viability loss in pontine glioma line – cell-based, JHH-DIPG-1, MIPE4.0, CellTiter-Glo, qHTS, dose response (AID 1347062; cut-off not given, nearly all actives have AC50 up to about 27 µM;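 for AC50: cells exposed to compound for two days before readout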); conditions: JHH-DIPG-1 viability, CellTiter-Glo ATP luminescence
# [3] = viability loss in pontine glioma line – cell-based, SU-DIPG-IV, MIPE4.0, CellTiter-Glo, qHTS, dose response (AID 1347063); conditions: CellTiter-Glo ATP luminescence;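 note: compound exposure lasted 48 hours before the viability readout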
# [4] = growth inhibition of DIPG cells – cell-based, MIPE4.0 library, CellTiter-Glo luminescence, qHTS (AID 1347066); conditions: SU-DIPG-VI viability, CellTiter-Glo ATP luminescence;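 note: cells exposed to compound for 48 hours before readout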
# [5] = viability loss in pontine glioma line – cell-based, SU-DIPG-XXV, MIPE5.0, CellTiter-Glo, qHTS, dose response (AID 1347065; cut-off not given, nearly all actives have AC50 up to about 26 µM;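 note: cells exposed to compound for 48 hours before ATP readout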); conditions: CellTiter-Glo ATP luminescence
# [6] = JHH-DIPG-1 glioma cell viability, MIPE5.0 library, CellTiter-Glo luminescence, qHTS (AID 1347067; cut-off not given, nearly all actives have AC50 up to about 26 µM;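 note: cells exposed to compound for 48 hours before readout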); conditions: JHH-DIPG-1 glioma viability, CellTiter-Glo ATP luminescence
# [7] = growth inhibition of DIPG cells – cell-based, MIPE5.0 library, qHTS (AID 1347068; cut-off not given, nearly all actives have IC50 up to about 30 µM;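 for IC50: cells exposed to compound for 48 hours before viability readout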); conditions: SU-DIPG-XXV viability
# [8] = MELAS cybrid and Rieske KO viability enhancers – cell-based, MELAS cybrids, Rieske KO mouse fibroblasts, CellTiter-Glo, primary screen (AID 1508586;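 active = mean z-score across replicates of 1.96 or higher in either the MELAS or the Rieske mutant cell line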;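 note: z relative to plate mean and SD of compound and empty wells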); conditions: low glucose
# [9] = growth inhibition, single agent or in combination, cell-based, chromothripsis tumors, cisplatin or BGB combos (AID 1671449; in the data active = inhibition above about 80%;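 note: cells exposed for 96 hours; 0% = vehicle DMSO and 100% = killing by high DMSO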); conditions: LFS_MB_P medulloblastoma cells
# [10] = growth inhibition, single agent and combos, cell-based, chromothripsis tumors, cisplatin or BGB combos (AID 1671450; in the data active = inhibition above about 80%;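 note: cells exposed to compound for four days; 0% = vehicle DMSO and 100% = cell killing by high DMSO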); conditions: HDN33 neuroblastoma cells, stronger effect = higher value
# [11] = growth inhibition, single agents and combos, ICB984, cell-based, cisplatin or BGB combos, synergistic combos for chromothripsis tumors (AID 1671451; call rule not given here;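 note: cells exposed for 96 hours before readout; 0% = vehicle DMSO and 100% = killing by high DMSO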); conditions: ICB984 medulloblastoma cells, drug combinations, stronger effect = higher value
# [12] = growth inhibition, single agents and combos, LFS_MB_1R, cell-based, cisplatin or BGB combos, synergistic combos for chromothripsis tumors (AID 1671452; in the data active = inhibition above about 80%;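 note: cells exposed for 96 hours before readout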); conditions: LFS_MB_1R medulloblastoma cells, stronger effect = higher value
# [13] = growth inhibition, single agents and combos, HTB85, cell-based, BGB or cisplatin IC20 combos, synergistic combos for chromothripsis tumors (AID 1671453; in the data active = inhibition above about 80%;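 note: cells exposed for 96 hours before readout; 0% = vehicle DMSO and 100% = high DMSO killing control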); conditions: HTB85 osteosarcoma cells, drug combinations, stronger effect = higher value
# [14] = growth inhibition, MDA-MB-436, cell-based, BGB or cisplatin combos, synergistic combos for chromothripsis tumors (AID 1671458; call rule not given here;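 note: cells exposed for 96 hours; 0% = vehicle DMSO and 100% = killing by high DMSO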); conditions: MDA-MB-436 breast carcinoma growth inhibition, drug combinations, stronger effect = higher value
# [15] = BT084 cell growth, single and combined drugs, ICGC_MB145, cisplatin and BGB IC40 combos (AID 1671461; in the data active = inhibition above about 80%;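 note: cells exposed to drugs for 96 hours; 0% = vehicle DMSO and 100% = high DMSO full killing control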); conditions: BT084 medulloblastoma cells, drug combinations, stronger effect = higher value
# [16] = RCMB18 cell growth, single agent and combined, cisplatin and BGB IC40 combos (AID 1671462; in the data active = inhibition above about 80%;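 note: cells exposed to compound for four days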); conditions: RCMB18 medulloblastoma cells, stronger effect = higher value
# [17] = CRL1545 cell growth, single agent and combined, cisplatin and BGB IC20 combos (AID 1671464; in the data active = inhibition above about 80%;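 note: cells exposed to compound for 96 hours before readout; 0% = vehicle DMSO and 100% = high DMSO killing control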); conditions: CRL1545 osteosarcoma cells, stronger effect = higher value
# [18] = viability loss with induced miR-34 in A549 – imaging, A549 dox-inducible miR-34, nuclei and caspase counts, primary screen (AID 1347080;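 active = compounds whose cell count with miR-34 switched on is under 0.7 times the count with it off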); conditions: A549 miR-34 inducible, Hoechst nuclei count, 48 h
# [19] = MELAS cybrid survival, CellTiter-Glo 48 h, stronger effect = higher value
# [20] = Rieske KO mouse fibroblast survival, CellTiter-Glo 72 h
# [21] = measured here: combination with BGB IC40, at 0.05 µM
# [22] = measured here: with BGB IC20 combination, at 0.5 µM
# [23] = measured here: with cisplatin IC20 combination, at 0.5 µM
# [24] = measured here: combination with cisplatin, at 0.5 µM
# [25] = stronger effect = lower value, cell number ratio, induced over uninduced
# [26] = measured here: relative caspase fold change +Dox/-Dox
# [27] = measured here: total cells with miR-34 induction, stronger effect = lower value
# [28] = measured here: total cells without miR-34 induction
smiles,measurement,setting,value
C[C@]12C=CC(=O)N[C@@H]1CC[C@@H]1[C@@H]2CC[C@]2(C)[C@@H](C(=O)Nc3cc(C(F)(F)F)ccc3C(F)(F)F)CC[C@@H]12,outcome,[1],inactive
same,outcome,[2],inactive
same,outcome,[3],inactive
O=C(C=CC#Cc1cccc(NS(=O)(=O)c2ccccc2)c1)NO,AC50,[1],14.8 µM (active)
same,AC50,[2],9.35 µM (active)
same,AC50,[3],4.18 µM (active)
same,AC50,[4],18.7 µM (active)
O=C(Nc1ncc(SCCN2CCCC2)s1)[C@]1(c2ccc(S(=O)(=O)C3CC3)cc2)C[C@H]1C1CCCCC1,outcome,[1],inactive
same,AC50,[2],14.8 µM (active)
same,AC50,[5],9.34 µM (active)
same,AC50,[4],20.9 µM (active)
same,AC50,[6],11.8 µM (active)
same,IC50,[7],20.9 µM (active)
N#CC1(c2cccc(C(=O)Nc3cc(Oc4ccc5nc(NC(=O)C6CC6)sc5n4)ccc3F)c2Cl)CC1,AC50,[1],0.935 µM (active)
same,AC50,[2],18.7 µM (active)
same,AC50,[5],0.833 µM (active)
same,outcome,[4],inactive
Nc1nc(F)nc2c1ncn2[C@@H]1O[C@H](CO)[C@@H](O)[C@H]1O,AC50,[1],1.05 µM (active)
same,AC50,[2],0.59 µM (active)
same,AC50,[3],0.264 µM (active)
same,AC50,[4],0.833 µM (active)
CNc1ccc(C(=O)Oc2cc(ON[N+](=O)N(C)C)c([N+](=O)[O-])cc2C#N)cc1,outcome,[1],inactive
same,outcome,[2],inactive
same,outcome,[3],inactive
same,outcome,[4],inactive
CC(C)CN(C[C@@H](O)[C@H](Cc1ccccc1)NC(=O)O[C@H]1CO[C@H]2OCC[C@H]21)S(=O)(=O)c1ccc(N)cc1,AC50,[1],20.9 µM (active)
same,outcome,[2],inactive
same,outcome,[3],inactive
same,AC50,[4],23.5 µM (active)
same,z-score,[8]; [19],0.705 (inactive)
same,z-score,[8]; [20],0.765
COC(=O)N[C@H](C(=O)N1CCC[C@H]1c1ncc(-c2ccc(-c3ccc(-c4cnc([C@@H]5CCCN5C(=O)[C@@H](NC(=O)OC)C(C)C)[nH]4)cc3)cc2)[nH]1)C(C)C,outcome,[1],inactive
same,outcome,[2],inactive
same,AC50,[3],26.4 µM (active)
same,AC50,[6],23.5 µM (active)
O=C(O)CO.[NH2-].[NH2-].[Pt+2],outcome,[1],inactive
same,outcome,[2],inactive
same,outcome,[3],inactive
same,outcome,[4],inactive
same,inhibition,"[9]; at 0.5 µM, stronger effect = higher value",-35.8% (inactive)
same,inhibition,"[9]; measured here: combination with BGB IC20, at 0.005 µM",-22.6%
same,inhibition,"[9]; measured here: combination with BGB IC40, at 0.005 µM",-55.5%
same,inhibition,[9]; [21],-20.9%
same,inhibition,"[9]; measured here: combination with cisplatin, at 0.5 µM, stronger effect = higher value",-40.8%
same,inhibition,"[9]; measured here: combination with cisplatin, at 5 µM, stronger effect = higher value",-22.9%
same,inhibition,"[10]; BGB combo, at 5 µM",-38.9%
same,inhibition,[10]; at 0.5 µM,11.9% (inactive)
same,inhibition,"[10]; cisplatin combo, at 5 µM",6.72%
same,inhibition,[10]; [22],3.13%
same,inhibition,[10]; [23],36.3%
same,inhibition,"[10]; single agent, at 5 µM",-22.5%
same,inhibition,"[11]; BGB IC20 combo, at 0.005 µM",-33.3%
same,inhibition,"[11]; BGB IC40 combo, at 0.005 µM",-24.4%
same,inhibition,"[11]; BGB IC40 combo, at 0.05 µM",-27.5%
same,inhibition,[11]; at 0.5 µM,-23.1% (inactive)
same,inhibition,"[11]; cisplatin combo, at 0.05 µM",-34.1%
same,inhibition,"[11]; cisplatin combo, at 0.5 µM",-33.3%
same,inhibition,"[11]; cisplatin combo, at 5 µM",-25.6%
same,inhibition,"[11]; measured here: 5 uM single agent, at 5 µM",-2.84%
same,inhibition,[12]; at 0.5 µM,-13.7% (inactive)
same,inhibition,[12]; [21],-19.6%
same,inhibition,[12]; [24],-19.7%
same,inhibition,"[12]; measured here: combination with cisplatin, at 5 µM",-34.1%
same,inhibition,[13]; at 0.5 µM,1.55% (inactive)
same,inhibition,"[13]; measured here: with BGB IC20, at 0.5 µM",26.1%
same,inhibition,"[13]; measured here: with BGB IC20, at 5 µM",-2.11%
same,inhibition,"[13]; measured here: with cisplatin IC20, at 0.5 µM",-15.5%
same,inhibition,"[13]; measured here: with cisplatin IC20, at 5 µM",-7.66%
same,inhibition,"[13]; single agent, at 5 µM",-0.083%
same,inhibition,[14]; at 0.5 µM,-15.3% (inactive)
same,inhibition,"[14]; measured here: BGB combination, at 0.5 µM",-9.4%
same,inhibition,"[14]; measured here: BGB combination, at 5 µM",1.16%
same,inhibition,"[14]; measured here: cisplatin combination, at 0.5 µM",-35.5%
same,inhibition,"[14]; measured here: cisplatin combination, at 5 µM",-23.8%
same,inhibition,[15]; at 0.5 µM,-4.94% (inactive)
same,inhibition,"[15]; cisplatin combination, at 0.5 µM",2.17%
same,inhibition,"[15]; cisplatin combination, at 5 µM",-267%
same,inhibition,"[15]; measured here: BGB IC40 combination 0.05 uM, at 0.05 µM",-15.1%
same,inhibition,"[15]; single agent, at 5 µM",-4.36%
same,inhibition,[16]; at 0.5 µM,-16.2% (inactive)
same,inhibition,"[16]; cisplatin combo, at 5 µM",4.38%
same,inhibition,"[16]; measured here: BGB IC40 combination, at 0.05 µM",-28.2%
same,inhibition,[16]; [24],6.48%
same,inhibition,"[16]; single agent, at 5 µM",-8.12%
same,inhibition,[17]; at 0.5 µM,-2.61% (inactive)
same,inhibition,[17]; [22],-12.1%
same,inhibition,[17]; [23],0.578%
same,inhibition,"[17]; single agent, at 0.05 µM",-10.5%
same,inhibition,"[17]; single agent, at 5 µM",-18%
COc1cc2c(cc1OC)[C@@H]1Cc3ccc(OC)c(OC)c3CN1CC2,outcome,[1],inactive
same,outcome,[2],inactive
same,outcome,[3],inactive
same,outcome,[4],inactive
same,fold change,[18]; [25],0.902 (inactive)
same,fold change,[18]; [26],0.654
same,cell count,[18]; [27],9170
same,cell count,[18]; [28],10200
same,z-score,[8]; [19],-0.395 (inactive)
same,z-score,[8]; [20],0.428
CCn1c(C(=O)N(C2CC2)C2CC2)cc2c3c(ncn3C)c(Nc3cc(C)n(C)n3)nc21,outcome,[1],inactive
same,outcome,[2],inactive
same,outcome,[3],inactive
same,outcome,[4],inactive
same,outcome,[7],inactive
C[N+]1(C)[C@@H]2CC(OC(=O)C(O)(c3cccs3)c3cccs3)C[C@H]1[C@@H]1O[C@@H]12 (some centres not stated),outcome,[1],inactive
same,outcome,[2],inactive
same,outcome,[3],inactive
same,outcome,[4],inactive
same,fold change,[18]; [25],0.899 (inactive)
same,fold change,[18]; [26],1.32
same,cell count,[18]; [27],10300
same,cell count,[18]; [28],11500
same,z-score,[8]; [19],-0.0486 (inactive)
same,z-score,[8]; [20],-0.119
CC(C(C)N1CC(=O)NC(=O)C1)N1CC(=O)NC(=O)C1 (configuration not stated),outcome,[1],inactive
same,outcome,[2],inactive
same,outcome,[3],inactive
same,outcome,[4],inactive
same,outcome,[6],inactive
same,outcome,[7],inactive
Cc1cnn(C)c1C(=O)Nc1cc(Nc2ccc3c(/C=C/c4ccccn4)n[nH]c3c2)ccc1F,AC50,[1],13.2 µM (active)
same,AC50,[2],18.7 µM (active)
same,AC50,[3],14.8 µM (active)
same,AC50,[4],18.7 µM (active)
O=C(O)C1=NC(C(=O)O)CC(/C=C/N2c3cc(O)c(OC4OC(CO)C(O)C(O)C4O)cc3CC2C(=O)O)=C1 (configuration not stated),outcome,[1],inactive
same,outcome,[2],inactive
same,outcome,[3],inactive
same,outcome,[4],inactive
N#CC(=C(O)c1ccc(Cl)cc1Cl)c1nc2cc(Cl)ccc2c(=O)[nH]1,outcome,[1],inactive
same,outcome,[2],inactive
same,outcome,[3],inactive
same,outcome,[4],inactive
Nc1ccn([C@H]2CS[C@@H](CO)O2)c(=O)n1,outcome,[1],inactive
same,outcome,[2],inactive
same,outcome,[3],inactive
same,outcome,[4],inactive
CCCCCCCCCCCCc1ccc(S(=O)(=O)Nc2nncs2)cc1,outcome,[1],inactive
same,outcome,[2],inactive
same,outcome,[3],inactive
same,outcome,[4],inactive
same,outcome,[7],inactive
same,fold change,[18]; [25],0.927 (inactive)
same,fold change,[18]; [26],1.16
same,cell count,[18]; [27],8010
same,cell count,[18]; [28],8650
same,z-score,[8]; [19],0.533 (inactive)
same,z-score,[8]; [20],0.0837
